The record followed here is the supplement of paper PMC7411054.

Where a name gives a salt, the structure may show the parent alone. Bounds are passed on as bounds.

What all share (settings): treatment time: 24 h
Test [1] relates to A549-ACTB-RAB5A. The test can be described thus: lowest phenotypically active concentration; higher = less potent. The method, boiled down: (§1)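 The reporter lines, fifteen in total and built by gene editing in A549, HepG2 and WPMY1 cells, used BFP for segmentation alongside GFP and RFP/FusionRed markers. Each was treated at 0.3, 1, 3 or 9 µM for 24 h in four wells and then imaged live, with live-cell features normalised to solvent control wells. Deviation meant ≥3 of 4 wells beyond the 95th percentile of control Euclidean distances; reproducibility meant a median replicate Pearson correlation above the 95th percentile of non-replicates. Only conditions meeting both were scored as phenotypically active.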

For test [2], the system named is A549-GM130-SQSTM1. The test is described as above. The gist of the method:
as §1

In test [3] the test system is A549-TUBA1B-RELA. The description is as above. The gist of the method:
as §1

The subject of test [4] is HepG2-ACTB-RAB5A. Described as above. The method, boiled down:
as §1

The test system of test [5] is A549-ACTB-RAB5A. Kind of test: phenotypically active (imaging signature differs from DMSO and reproducible) at any of 0.3-9 uM (binary (1 = active, 0 = inactive)); higher = active. The method, boiled down:
as §1

A further test deals with A549-CANX-COX4. The description is as above. The gist of the method: as §1
In test [6] the test system is A549-GM130-SQSTM1. The test is described as above. The method, boiled down:
as §1

The test system of another test is A549-TP53BP1-CLTA. The description is as above. The method, boiled down: as §1
Test [7] deals with A549-TUBA1B-RELA. The description is as above. The gist of the method: as §1
Test [8] relates to HepG2-ACTB-RAB5A. The test is described as above. The method, boiled down: as §1
The next test concerns HepG2-CANX-COX4. The test is described as above. The gist of the method:
as §1

A further test concerns HepG2-GM130-SQSTM1. Described as above. The method, boiled down: as §1
A further test deals with HepG2-TP53BP1-CLTA. The test is described as above. The gist of the method:
as §1

Another test deals with HepG2-TUBA1B-RELA. The description is as above. The method, boiled down:
as §1

The test system of a further test is WPMY1-ACTB-RAB5A. The description is as above. The method, boiled down:
as §1

Test [9] has as its system WPMY1-CANX-COX4. The description is as above. The gist of the method:
as §1

In a further test the test system is WPMY1-GM130-SQSTM1. Described as above. The gist of the method:
as §1

The next test concerns WPMY1-TP53BP1-CLTA. Described as above. The gist of the method:
as §1

The test system of the next test is WPMY1-TUBA1B-RELA. The test is described as above. The gist of the method: as §1
The subject of test [10] is WPMY1-CANX-COX4. Kind of test: lowest phenotypically active concentration; higher = less potent. The method, boiled down: as §1

With `Cc1cc(Nc2ccc(NC(=O)c3ccc(Nc4ccnc5ccccc45)cc3)cc2)nc(N)n1`, the “lowest phenotypically active concentration” value with A549-ACTB-RAB5A [1] was determined as 1 µM; in the test with A549-GM130-SQSTM1 [2], 1 µM; in the test on A549-TUBA1B-RELA [3], 1 µM; in the test on HepG2-ACTB-RAB5A [4], 9 µM. The phenotypically active is 1 (active) in the test on A549-ACTB-RAB5A [5]; 0 (inactive) in the test with A549-CANX-COX4; 1 (active) in the test on A549-GM130-SQSTM1 [6]; 1 (active) in the test with A549-TP53BP1-CLTA; 1 (active) with A549-TUBA1B-RELA [7]; 1 (active) in the test on HepG2-ACTB-RAB5A [8]. The phenotypically active in the test with HepG2-CANX-COX4 was 0 (inactive); in the test with HepG2-GM130-SQSTM1, 1 (active); with HepG2-TP53BP1-CLTA, 1 (active); in the test on HepG2-TUBA1B-RELA it was 1 (active); in the test with WPMY1-ACTB-RAB5A, 1 (active); in the test with WPMY1-CANX-COX4 [9], 0 (inactive). Besides, the phenotypically active in the test with WPMY1-GM130-SQSTM1, with WPMY1-TP53BP1-CLTA and in the test with WPMY1-TUBA1B-RELA was 1 (active) in each case.

In the case of `CCCS(=O)(=O)Nc1ccc(F)c(C(=O)c2c[nH]c3ncc(Cl)cc23)c1F`, the “lowest phenotypically active concentration” value in the test with A549-ACTB-RAB5A [1] was 3 µM; in the test with A549-GM130-SQSTM1 [2] it was 9 µM; in the test on A549-TUBA1B-RELA [3], 9 µM; in the test on HepG2-ACTB-RAB5A [4], 3 µM. Further, the phenotypically active in the test on A549-ACTB-RAB5A [5] is 1 (active); with A549-CANX-COX4, 0 (inactive); in the test on A549-GM130-SQSTM1 [6], 1 (active); in the test on A549-TP53BP1-CLTA it was 1 (active); in the test with A549-TUBA1B-RELA [7], 1 (active); in the test on HepG2-ACTB-RAB5A [8], 1 (active). Moreover, the phenotypically active with HepG2-CANX-COX4 was 1 (active); with HepG2-GM130-SQSTM1 it was 1 (active); in the test with HepG2-TP53BP1-CLTA, 1 (active); in the test with HepG2-TUBA1B-RELA, 1 (active); in the test on WPMY1-ACTB-RAB5A, 0 (inactive); with WPMY1-CANX-COX4 [9] it was 0 (inactive). The figures for the phenotypically active with WPMY1-GM130-SQSTM1, in the test on WPMY1-TP53BP1-CLTA and in the test with WPMY1-TUBA1B-RELA were 1 (active), 0 (inactive) and 0 (inactive), respectively.

Take `O=C(NOCC1CC1)c1ccc(F)c(F)c1Nc1ccc(I)cc1Cl`: the “lowest phenotypically active concentration” value in the test with A549-ACTB-RAB5A [1] was at most 0.3 µM; with A549-GM130-SQSTM1 [2], 1 µM; with A549-TUBA1B-RELA [3], 9 µM; in the test on HepG2-ACTB-RAB5A [4], at most 0.3 µM. Moreover, the phenotypically active with A549-ACTB-RAB5A [5] is 1 (active); in the test on A549-CANX-COX4, 0 (inactive); in the test on A549-GM130-SQSTM1 [6] it was 1 (active); with A549-TP53BP1-CLTA, 1 (active); with A549-TUBA1B-RELA [7], 1 (active); in the test on HepG2-ACTB-RAB5A [8], 1 (active). Besides, the phenotypically active with HepG2-CANX-COX4 is 1 (active); with HepG2-GM130-SQSTM1, 1 (active); in the test on HepG2-TP53BP1-CLTA it was 1 (active); in the test with HepG2-TUBA1B-RELA, 1 (active); in the test with WPMY1-ACTB-RAB5A, 0 (inactive); in the test with WPMY1-CANX-COX4 [9], 0 (inactive). For the same molecule, the phenotypically active with WPMY1-GM130-SQSTM1, in the test on WPMY1-TP53BP1-CLTA and with WPMY1-TUBA1B-RELA was 0 (inactive) throughout.

For the molecule `Cc1ccc(NC2=CC(=O)c3sc(C)nc3C2=O)cc1` [Ryuvidine], the “lowest phenotypically active concentration” value is 9 µM in the test with A549-ACTB-RAB5A [1]; 9 µM in the test with A549-GM130-SQSTM1 [2]; 3 µM in the test with A549-TUBA1B-RELA [3]; 3 µM with HepG2-ACTB-RAB5A [4]; 3 µM in the test on WPMY1-CANX-COX4 [10]. Also, the phenotypically active with A549-ACTB-RAB5A [5] is 1 (active); in the test on A549-CANX-COX4 it was 0 (inactive); in the test on A549-GM130-SQSTM1 [6] it was 1 (active); in the test on A549-TP53BP1-CLTA, 1 (active); in the test on A549-TUBA1B-RELA [7] it was 1 (active); in the test on HepG2-ACTB-RAB5A [8], 1 (active). Also, the phenotypically active with HepG2-CANX-COX4 is 0 (inactive); with HepG2-GM130-SQSTM1 it was 1 (active); in the test with HepG2-TP53BP1-CLTA it was 1 (active); with HepG2-TUBA1B-RELA it was 0 (inactive); in the test with WPMY1-ACTB-RAB5A, 1 (active); with WPMY1-CANX-COX4 [9] it was 1 (active). Also, the phenotypically active was 1 (active) in the test with WPMY1-GM130-SQSTM1, 0 (inactive) in the test on WPMY1-TP53BP1-CLTA and 1 (active) in the test on WPMY1-TUBA1B-RELA.

For `CCCCOc1cc(C(=O)NCCN(CC)CC)c2ccccc2n1` [cinchocaine], the “lowest phenotypically active concentration” value in the test on A549-ACTB-RAB5A [1] was 3 µM; in the test with A549-GM130-SQSTM1 [2], 9 µM; in the test on A549-TUBA1B-RELA [3] it was 9 µM. For the same molecule, the phenotypically active with A549-ACTB-RAB5A [5] is 1 (active); with A549-CANX-COX4, 0 (inactive); in the test with A549-GM130-SQSTM1 [6] it was 1 (active); in the test on A549-TP53BP1-CLTA, 1 (active); with A549-TUBA1B-RELA [7], 1 (active); in the test with HepG2-ACTB-RAB5A [8] it was 0 (inactive). The phenotypically active in the test on HepG2-CANX-COX4 is 0 (inactive); in the test on HepG2-GM130-SQSTM1 it was 0 (inactive); in the test on HepG2-TP53BP1-CLTA, 1 (active); in the test on HepG2-TUBA1B-RELA it was 0 (inactive); in the test on WPMY1-ACTB-RAB5A it was 1 (active); with WPMY1-CANX-COX4 [9], 0 (inactive). The phenotypically active in the test with WPMY1-GM130-SQSTM1, with WPMY1-TP53BP1-CLTA and with WPMY1-TUBA1B-RELA was 0 (inactive) in each case.

Regarding `O=C([C@H](Cc1cccc(C(F)(F)F)c1)NS(=O)(=O)c1cc(F)c2c(c1)CCNC2)N1CCCC1` [(S)-PFI 2 hydrochloride], the “lowest phenotypically active concentration” value in the test on A549-ACTB-RAB5A [1] and with A549-GM130-SQSTM1 [2] was 9 µM in each case. For the same molecule, the phenotypically active was 1 (active) with A549-ACTB-RAB5A [5]; 0 (inactive) in the test with A549-CANX-COX4; 1 (active) in the test on A549-GM130-SQSTM1 [6]; 0 (inactive) in the test with A549-TP53BP1-CLTA; 0 (inactive) with A549-TUBA1B-RELA [7]; 0 (inactive) in the test on HepG2-ACTB-RAB5A [8]. The phenotypically active in the test on HepG2-CANX-COX4, with HepG2-GM130-SQSTM1, in the test on HepG2-TP53BP1-CLTA, with HepG2-TUBA1B-RELA, in the test with WPMY1-ACTB-RAB5A and in the test on WPMY1-CANX-COX4 [9] was 0 (inactive) each time. The phenotypically active with WPMY1-GM130-SQSTM1, in the test on WPMY1-TP53BP1-CLTA and in the test with WPMY1-TUBA1B-RELA was 0 (inactive) in each case.

In the case of `COc1cc2c(cc1OCCCN1CCCC1)N=C(N)C21CCC1`, the “lowest phenotypically active concentration” value with A549-ACTB-RAB5A [1], in the test on A549-GM130-SQSTM1 [2] and in the test with A549-TUBA1B-RELA [3] was 9 µM each time. The phenotypically active is 1 (active) with A549-ACTB-RAB5A [5]; 0 (inactive) in the test on A549-CANX-COX4; 1 (active) in the test on A549-GM130-SQSTM1 [6]; 0 (inactive) in the test with A549-TP53BP1-CLTA; 1 (active) in the test on A549-TUBA1B-RELA [7]; 0 (inactive) with HepG2-ACTB-RAB5A [8]. Also, the phenotypically active with HepG2-CANX-COX4, with HepG2-GM130-SQSTM1, in the test on HepG2-TP53BP1-CLTA, in the test with HepG2-TUBA1B-RELA, in the test on WPMY1-ACTB-RAB5A and in the test on WPMY1-CANX-COX4 [9] was 0 (inactive) in each case. The phenotypically active in the test with WPMY1-GM130-SQSTM1, with WPMY1-TP53BP1-CLTA and with WPMY1-TUBA1B-RELA was 0 (inactive) in each case.

As for `O=C([C@@H](Cc1cccc(C(F)(F)F)c1)NS(=O)(=O)c1cc(F)c2c(c1)CCNC2)N1CCCC1` [(R)-PFI 2 hydrochloride], the “lowest phenotypically active concentration” value in the test on A549-ACTB-RAB5A [1], with A549-GM130-SQSTM1 [2] and in the test on A549-TUBA1B-RELA [3] was 9 µM in each case. Besides, the phenotypically active in the test with A549-ACTB-RAB5A [5] is 1 (active); in the test on A549-CANX-COX4 it was 0 (inactive); with A549-GM130-SQSTM1 [6], 1 (active); with A549-TP53BP1-CLTA it was 0 (inactive); in the test on A549-TUBA1B-RELA [7], 1 (active); with HepG2-ACTB-RAB5A [8], 0 (inactive). In addition, the phenotypically active in the test on HepG2-CANX-COX4, with HepG2-GM130-SQSTM1, in the test with HepG2-TP53BP1-CLTA, in the test on HepG2-TUBA1B-RELA, in the test with WPMY1-ACTB-RAB5A and in the test on WPMY1-CANX-COX4 [9] was 0 (inactive) in each case. For the same molecule, the phenotypically active with WPMY1-GM130-SQSTM1, with WPMY1-TP53BP1-CLTA and in the test with WPMY1-TUBA1B-RELA was 0 (inactive) each time.
